# Test results: the supplement of paper PMC8975748
# Where a name gives a salt, the structure may show the parent alone.
# Test system: Saccharomyces cerevisiae BY4741 SeMeCo community
# Experiment: z-score of subpopulation abundance vs DMSO median, subpopulation auxotrophic for LU; higher = larger share of this subpopulation than in DMSO controls
# Settings: 10 µM; 24 h; SM minimal medium; subpopulation (auxotrophy): LU
# Procedure, shortened: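 Automated confocal microscopy of paraformaldehyde-fixed cells was used to follow a Saccharomyces cerevisiae BY4741 community carrying four plasmids, each restoring one auxotrophy and encoding a distinct fluorescent protein. The community was pre-grown overnight to OD600 1.0, diluted to 0.3, and added at 70 µl to 384-well plates acoustically predosed with library drugs (10 µM final) for 24 h of growth in minimal SM medium. Single-auxotroph fluorescent strains set thresholds and autofluorescence correction, and each subpopulation's abundance was scored as a z-score against the vehicle-well median.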
row,SMILES,z-score of subpopulation abundance
1,CCCCCOc1ccc(-c2ccc(-c3ccc(C(=O)N[C@H]4C[C@@H](O)[C@@H](O)NC(=O)[C@@H]5[C@@H](O)[C@@H](C)CN5C(=O)[C@H]([C@@H](C)O)NC(=O)[C@H]([C@H](O)[C@@H](O)c5ccc(O)cc5)NC(=O)[C@@H]5C[C@@H](O)CN5C(=O)[C@H]([C@@H](C)O)NC4=O)cc3)cc2)cc1,5.21
2,Cc1ccnc(NS(=O)(=O)c2ccc(N)cc2)n1 [Sulfamerazine],0.43
3,O=C(O)c1cc(-c2ccc(F)cc2F)ccc1O [Diflunisal],-1.6
4,C[C@@H]1[C@H](O)[C@@H](C)/C=C/C=C/C=C/C=C/C=C/C=C/C=C/[C@H](O[C@@H]2O[C@H](C)[C@@H](O)[C@H](N)[C@@H]2O)C[C@@H]2O[C@](O)(C[C@@H](O)C[C@@H](O)[C@H](O)CC[C@@H](O)C[C@@H](O)CC(=O)O[C@H]1C)C[C@H](O)[C@H]2C(=O)O [Amphotericin B],24.4
5,CO/N=C(\C(=O)N[C@@H]1C(=O)N2C(C(=O)O)=CCS[C@H]12)c1csc(N)n1 [Ceftizoxime sodium],-0.54
6,COC1C(O)CC(=O)OC(C)CC=CC=CC(OC2CCC(N(C)C)C(C)O2)C(C)CC(CC=O)C1OC1OC(C)C(OC2CC(C)(O)C(O)C(C)O2)C(N(C)C)C1O (centres undefined) [Spiramycin],-0.46
7,CC(C)(O/N=C(\C(=O)N[C@@H]1C(=O)N2C(C(=O)[O-])=C(C[n+]3ccccc3)CS[C@H]12)c1csc(N)n1)C(=O)O [Ceftazidime],-0.93
8,C[C@@H]1C/C=C/C=C/C=C/C=C/[C@H](O[C@@H]2O[C@H](C)[C@@H](O)[C@H](N)[C@@H]2O)C[C@@H]2O[C@](O)(C[C@@H](O)C[C@H]3O[C@@H]3/C=C/C(=O)O1)C[C@H](O)[C@H]2C(=O)O [Natamycin],8.63
9,COCCCN1CCC(NC(=O)c2cc(Cl)c(N)c3c2OCC3)CC1 [Prucalopride],0.77
10,CCOc1cc(NC(C)=O)ccc1C(=O)OC [Ethopabate],1.2
11,CCCSc1ccc2[nH]c(NC(=O)OC)nc2c1 [Albendazole],0.31
12,CN(C)CCN1C(=O)c2cccc3cc(N)cc(c23)C1=O [Amonafide],-0.78
13,COc1ccnc(C[S+]([O-])c2nc3cc(OC(F)F)ccc3[nH]2)c1OC (centres undefined) [Pantoprazole sodium],-0.65
14,CCOC(=O)C1=C(COCCN)NC(C)=C(C(=O)OC)C1c1ccccc1Cl (centres undefined) [Amlodipine Besylate],-6.85
15,CC(C)(C)C(=O)C(Oc1ccc(Cl)cc1)n1ccnc1 (centres undefined) [Climbazole],-2.81
16,COc1cc(N)c(Cl)cc1C(=O)NC1CCN(CCCOc2ccc(F)cc2)CC1OC (centres undefined) [Cisapride],-0.54
17,COc1ccc2[nH]c([S+]([O-])Cc3ncc(C)c(OC)c3C)nc2c1 (centres undefined) [Omeprazole],0.12
18,O=C1CCc2cc(OCCCCc3nnnn3C3CCCCC3)ccc2N1 [Cilostazol],-0.63
19,O=c1ccn(C2CC(O)C(CO)O2)c(=O)[nH]1 (centres undefined) [2-deoxyuridine],0.31
20,NC12CC3CC(CC(C3)C1)C2 [Amantadine HCl],-0.18
21,CO/N=C(\C(=O)N[C@@H]1C(=O)N2C(C(=O)OCOC(=O)C(C)(C)C)=C(/C=C\c3scnc3C)CS[C@H]12)c1csc(N)n1 [Cefditoren Pivoxil],0.07
22,O=C1c2cccc3c2[C@H](CCC3)CN1[C@@H]1CN2CCC1CC2 [Palonosetron HCl],-0.38
23,CCCOc1ccc2[nH]c(NC(=O)OC)nc2c1 [Oxibendazole],1.03
24,C[C@]12CC[C@@H]3c4ccc(O)cc4CC[C@H]3[C@@H]1CC[C@@H]2OC(=O)CCC1CCCC1 [Estradiol Cypionate],0.17
25,COc1ccc2c(c1)c(CC(=O)O)c(C)n2C(=O)c1ccc(Cl)cc1 [Indomethacin],-0.17
26,O=C(O)Cc1ccccc1Nc1c(Cl)cccc1Cl [Diclofenac Diethylamine],-0.75
27,Clc1ccccc1C(c1ccccc1)(c1ccccc1)n1ccnc1 [Clotrimazole],-0.93
28,C[C@@H](O)[C@H]1C(=O)N2C(C(=O)OCOC(=O)C(C)(C)C)=C(SC3CN(C4=NCCS4)C3)[C@H](C)[C@H]12 [Tebipenem Pivoxil],-0.6
29,COC(=O)C1=C(C)NC(C)=C(C(=O)OCC(C)C)C1c1ccccc1[N+](=O)[O-] (centres undefined) [Nisoldipine],-0.62
